From ChEMBL document CHEMBL4513146, “CO-ADD screening of Karazin Kharkiv National University (Ukraine) compounds”
Potency and affinity values are given separately.

How the values were obtained:
Klebsiella pneumoniae = settings: Concentration 32 ug.mL-1;; ASSAY_TEST Inhibition of Bacterial Growth; detection method Absorption (OD600); MEDIA CAMHB; plate type 384well; NBS; CORNING #3640; time 18 hr
Candida albicans = settings: Concentration 32 ug.mL-1; ASSAY_TEST Inhibition of Fungal Growth; detection method Absorption (OD530)
Cryptococcus neoformans = settings: Concentration 32 ug.mL-1; ASSAY_TEST Inhibition of Fungal Growth; detection method Resazurin; Absorption (OD600-OD570); plate type 384well; NBS; CORNING #3640

SMILES | Inhibition (Klebsiella pneumoniae) [%] | Inhibition (Candida albicans) [%] | Inhibition (Cryptococcus neoformans) [%]
CCc1nnc2c(SCC(=O)Nc3c(C)cc(C)cc3C)nc3ccccc3n12 | 8.2 | 1.5 | -17.04
Cc1ccc(Oc2nccn3c(=O)n(CC(=O)Nc4ccccc4C(F)(F)F)nc23)cc1 | 6.49 | 0.6 | -7.72
COc1ccc(NC(=O)Cn2nc3c(Sc4ccccc4)nccn3c2=O)c(OC)c1 | 2.54 | 2.27 | -16.55
Cc1ccc(NC(=O)Cn2c(=O)c3nnc(C(C)C)n3c3ccccc32)cc1 | 2.07 | 1.19 | -10.22
COc1cccc(-n2ccn3c(SCC(=O)Nc4ccc(C(C)C)cc4)nnc3c2=O)c1 | -7.28 | 18.36 | -10.59
COc1ccccc1CNC(=O)Cn1nc2c(N3CCCCCC3)nccn2c1=O | 8.05 | 3.98 | -7.24
O=c1c2sccc2n2c(=O)n(Cc3ccccc3F)nc2n1Cc1cccs1 | -1.85 | 38.88 | -22.09
CCC(Sc1nnc2c(=O)n(-c3ccccc3)ccn12)C(=O)Nc1ccc(OC)cc1OC (stereo not given) | 9.44 | 2.91 | -10.74
Cc1cc2nn(CC(=O)N3CCCc4ccccc43)c(=O)n2c(Nc2ccc(F)cc2)n1 | 10.84 | 1.07 | -3.85
Cc1ccc(Sc2nccn3c(=O)n(CC(=O)N4CCN(c5ccccc5F)CC4)nc23)c(C)c1 | 9.62 | 0.22 | -25.75
